Shown are actives, neighbours in structure and some others; about 1.6% of the full set was active somewhere.
gsp agonist: qHTS for Agonist of gsp, the Etiologic Mutation Responsible for Fibrous Dysplasia/McCune-Albright Syndrome: qHTS; AID 624287, 2012; Potency, µM (titrated, usually from 76.9 µM), for the others: at the top dose activation (cAMP increase), hits mostly activators; gsp mutant cells, cAMP HTRF, 30 min; 0.13% of 340,000 active; active means well fitted activation curve with a large enough effect; inconclusive means small, poorly fitted or top-dose-only effect, or another doubt; inactive means no such curve, though single readings can be large or run the other way; cell line not stated here;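 further: phosphodiesterase inhibitor Ro 20-1724 added with compounds to block cAMP breakdown; potency means the concentration at half of the fitted maximal effect; nearly all actives have a fitted effect of over 60% in size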
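Cells in DMEM/10% FBS with G418 were pretreated with compounds in DMSO plus […] (300 uM stock) for 30 min at 37C. cAMP was measured by HTRF (cAMP-d2 plus anti-cAMP antibody-K) after 30 min at room temperature.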
KCNH2 3.1 block: qHTS for Inhibitors of KCHN2 3.1: Mutant qHTS | Potassium voltage-gated channel subfamily H member 2, brain isoform KCNH2 3.1 (human) | U2OS KCNH2 3.1, thallium flux FluxOr; active compounds read low | activity change, % (tested at about 1.8 µM) | 0.95% of 340,000 active | AID 720553, 2013;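 active means maximum activity change below -70%; inconclusive means maximum activity change from -70% to -50%; inactive means maximum activity change above -50%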;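 further: thallium influx rate constant from kinetic fluorescence after stimulation buffer; on the % scale 0 is the no-effect control and ±100 the full control effect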
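Thallium flux read-out: FluxOr dye with Red40 quencher in HBSS/HEPES, 45 min at RT. Rate constants from kinetic reads were normalized to positive and negative DMSO controls. Cells: U2OS virally expressing the 3.1 isoform.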
Glioma ERSR ind: qHTS for Inducers of the Endoplasmic Reticulum Stress Response (ERSR) in Human Glioma: qHTS; U87-MG GRP78 promoter luciferase reporter, 16 h; Potency, µM, for the others: at the highest dose activation, actives largely listed as activators; 0.02% of 420,000 active; AID 602332, 2012; active means well fitted activation curve with a large enough effect; inconclusive means small, poorly fitted or top-dose-only effect; inactive means no such curve, though single readings can be large or run the other way; further: potency means the concentration at half of the fitted maximal effect; series mostly up to about 76 µM; % of control where 0% means no effect; nearly all actives have a fitted effect of over 35% in size
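Stably transfected U87-MG glioma cells carrying a GRP78-based luciferase sensor; 16 h compound incubation. Luminescence end-point read 10 min after Bright-Glo addition at room temperature.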
gsp antag: qHTS for Antagonists of gsp, the Etiologic Mutation Responsible for Fibrous Dysplasia/McCune-Albright Syndrome: qHTS. Potency, µM (top dose mostly 76.9 µM), inactives show top-dose activity change, negative = inhibition, hits mostly inhibitors. 0.4% of 340,000 active. gsp-mutant cells, cAMP HTRF, 30 min; calls by dose curve; cell line not stated here;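 further: intracellular cAMP measured with PDE inhibitor Ro 20-1724 present during compound exposure; potency means the concentration at half of the fitted maximal effect; on the % scale 0 is the no-effect control and ±100 the full control effect; nearly all actives have a fitted effect of over 65% in size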
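HTRF cAMP measurement after 30 min RT detection following 30 min, 37C compound treatment alongside […] (added as 300 uM solution) in G418-selected cells seeded at 2000/well and grown 16–24 h.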
KCNH2 WT inh: qHTS for Inhibitors of KCHN2 3.1: Wildtype qHTS. 0.37% of 340,000 active. Voltage-gated inwardly rectifying potassium channel KCNH2 (Homo sapiens), Q12809. activity change, % at 1.84 µM. U2OS, BacMam KCNH2, thallium flux FluxOr; active compounds read low;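 active means maximum activity change below -70%; inconclusive means maximum activity change between -70% and -50%; inactive means maximum activity change above -50%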; further: on the % scale 0 is the no-effect control and ±100 the full control effect
Target sequence (Q12809 whole entry, looked up): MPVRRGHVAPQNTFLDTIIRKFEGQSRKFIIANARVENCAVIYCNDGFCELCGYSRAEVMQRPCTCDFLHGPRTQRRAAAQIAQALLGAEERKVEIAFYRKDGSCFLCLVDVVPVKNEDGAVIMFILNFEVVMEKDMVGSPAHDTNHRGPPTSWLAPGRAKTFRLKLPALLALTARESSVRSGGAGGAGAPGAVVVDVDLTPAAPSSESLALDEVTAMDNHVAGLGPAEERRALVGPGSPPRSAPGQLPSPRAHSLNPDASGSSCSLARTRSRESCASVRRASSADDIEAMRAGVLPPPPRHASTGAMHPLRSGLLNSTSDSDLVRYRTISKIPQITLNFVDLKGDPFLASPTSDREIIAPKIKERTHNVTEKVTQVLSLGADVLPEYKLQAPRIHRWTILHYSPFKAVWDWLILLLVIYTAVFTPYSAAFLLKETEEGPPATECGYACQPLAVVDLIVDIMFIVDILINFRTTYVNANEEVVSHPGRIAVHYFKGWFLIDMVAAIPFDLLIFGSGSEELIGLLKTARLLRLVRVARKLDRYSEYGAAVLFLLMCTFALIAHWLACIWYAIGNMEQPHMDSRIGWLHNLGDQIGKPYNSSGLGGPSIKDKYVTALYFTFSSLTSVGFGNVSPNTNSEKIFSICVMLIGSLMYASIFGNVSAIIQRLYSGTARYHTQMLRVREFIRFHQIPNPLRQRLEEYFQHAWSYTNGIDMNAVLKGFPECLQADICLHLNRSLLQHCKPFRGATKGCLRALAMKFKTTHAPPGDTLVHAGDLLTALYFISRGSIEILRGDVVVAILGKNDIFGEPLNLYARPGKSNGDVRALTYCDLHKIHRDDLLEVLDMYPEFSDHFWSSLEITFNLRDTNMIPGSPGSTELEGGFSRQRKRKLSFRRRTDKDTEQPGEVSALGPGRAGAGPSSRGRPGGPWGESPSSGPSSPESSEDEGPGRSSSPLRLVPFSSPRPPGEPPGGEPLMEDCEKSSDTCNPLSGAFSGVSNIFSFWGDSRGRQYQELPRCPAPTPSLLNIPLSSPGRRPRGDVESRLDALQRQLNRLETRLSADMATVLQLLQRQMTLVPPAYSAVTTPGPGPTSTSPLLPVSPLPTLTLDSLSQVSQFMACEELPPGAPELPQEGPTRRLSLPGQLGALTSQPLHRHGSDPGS
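U2OS cells were transduced with wild-type KCNH2 virus (2.03 x 10^8 / mL) for 4 h at room temperature, then cultured overnight at 37 C. Thallium flux was read with FluxOr dye. Rate constants were normalized to DMSO controls.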
pAkt inh: HTS Assay for Inhibitors of Akt Phophorylation: Primary Screen; Neuro2A IGF-stimulated pAkt S473 HTRF, 20 min; active compounds read low; activity change, % for hits at 50 µM; 0.32% of 360,000 active; in the data active means activity change below about -80%; inconclusive means mostly about -51% to -80%; further: on the % scale 0 is the no-effect control and ±100 the full control effect
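Neuro2A cells in DMEM with 0.5% FBS, overnight at 37 deg C, given compound at single 50 µM final, then IGF (6 nM final) for 20 min at 37 deg C. Lysed; phospho-Akt Ser473 by HTRF after 24 h, 665/615 ratio.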
The depositor's hits bear a star; i = inactive; ? = inconclusive; / = no result given; [ ] = dose if it differs, or a comment.

SMILES	gsp agonist	KCNH2 3.1 block	Glioma ERSR ind	gsp antag	KCNH2 WT inh	pAkt inh
CN(C)c1ccc(/C=C2\C=Nc3ccccc32)cc1	/	/	1.3%	/	/	/
NC(=O)Cn1nnc(-c2ccc(CN3CCCCC3)cc2)n1	-19.3%	-82.2*	-0.3%	-0.3%	-5.6	i
Cc1ccc(C(=O)Nc2cccc(-c3nc(CNC(=O)[C@@H]4C[C@@H](C)NC(=S)N4)c(C)o3)c2)s1	/	/	11.5%	/	/	/
O=C(O)CC(c1ccccc1)N1C(=O)c2ccccc2C1=O (stereo not given)	13.4%	-75.7*	3.3%	-2.5%	-1.0	i
CCCCCc1cc(=O)oc2c(C(CCN3CCCC(C)C3)c3ccc(OC)cc3)c(OC)cc(OC)c12 (stereo not given)	/	-91.4*	-2.6%	-1.3%	-114.7*	i
Cc1cc(N(C)C)cc(C)c1/C=C/c1cc[n+](C)c2ccccc12	/	/	-5.2%	/	/	/
COc1ccc(CCNC(=O)c2c(Cl)ccc(Cl)c2OC)cc1OC	-0.2%	-96.5*	-2.0%	1.8%	-1.0	i
CC(C)(C)n1ncc2c(=O)n(Cc3cccc(C#N)c3)cnc21	/	/	-1.0%	/	/	/
O=C(CN1Cc2ccccc2OC(c2ccsc2)C1)N1CCC(c2nc3ccccc3[nH]2)CC1 (stereo not given)	/	/	0.2%	/	/	/
COc1ccc(NC(=O)c2nc[nH]c2C(=O)N[C@@H](C)C(=O)OC(C)(C)C)cc1	12.6µM*	38.4	-0.9%	2.5%	5.4	i
COc1ccccc1C(=O)Nc1ccnn1C1CCN(C/C=C/c2ccc(F)cc2)CC1	?	-103.7*	2.0%	-19.1%	-123.0*	i
COc1cccc2c1CCCC2CCCN1CCN(C2CCCCC2)CC1 (stereo not given)	/	/	-6.5%	/	/	/
C(=C\c1ccccc1)/CSc1nnc(-c2ccccc2)n1Cc1ccco1	25.1%	-20.0	-4.9%	14.7%	-27.2	i
CCC(C)(C)NC(=O)Nc1cc(Cl)ccc1OC	-43.4%	-80.9*	-4.6%	-13.2%	1.3	i
COc1cc(OC)c(/C=C/c2ccc3ccccc3n2)c(OC)c1	/	/	-5.6%	/	/	/
Cc1c(C(=O)N2CCCC2)sc2ncnc(NCCN(C)C)c12	/	/	-8.9%	/	/	/
O=C(NCCCN1CCc2ccccc2C1)Nc1ccc(Cl)cc1	5.9%	-87.1*	-0.6%	10.5%	-5.9	/
C[C@@H]1O[C@@]2(CS1)CN1CCC2CC1	/	/	-4.5%	/	/	/
COc1ccc(-c2sc3ccccc3c2/C=C/c2ccncc2)cc1	/	/	0.4%	11.2µM*	/	i
O=C(c1cn(C2CCCN(Cc3cccc(Oc4ccccc4)c3)C2)nn1)N1CCCC1 (stereo not given)	/	/	-2.1%	/	/	/
C/C=C/c1ccc(OCC(=O)O)c(OC)c1	11.2%[15.4 µM]	-3.5	-3.8%	-2.1%	4.4	i
NC(=O)COc1ccc(NC(=O)OCc2ccccc2)cc1	-45.4%	-0.4	3.0%	2.6%	8.0	-106.7%*
Cc1cccc(N2CCN(S(=O)(=O)c3ccc4c(c3)NC(=O)CO4)CC2)c1C	?	15.6	-5.3%	15.5%	6.7	i
CCCn1ncc(CN2CCC(n3nccc3NC(=O)c3ccccc3Cl)CC2)c1C	-52.0%	?	-3.2%	-13.9%	-87.8*	i
COc1ccc2[nH]c(C(=O)O)c(NS(=O)(=O)c3ccc(Cl)s3)c2c1	-51.5%	-2.2	0.0%	-8.0%	-27.8	-88.0%*
SMILES	gsp agonist	KCNH2 3.1 block	Glioma ERSR ind	gsp antag	KCNH2 WT inh	pAkt inh
COC(=O)[C@@H]1CCCN1Cc1ccc2c(c1)CN(Cc1cccn1-c1ccc(Cl)cn1)CCO2	/	/	-4.2%	/	/	/
CCOC(=O)c1nn(-c2ccc(Cl)cc2)c2nnc(Cc3ccc(C)cc3)c(=O)n12	-12.5%	-87.8*	-2.5%	?	-5.8	i
COc1ccc(CN2CCOc3ccc(C(O)c4cccnc4)cc3C2)cc1O (stereo not given)	/	/	-4.8%	/	/	/
CCN1CCN(C(=O)Nc2cccc(C(F)(F)F)c2)CC1	0.0%	-79.3*	-6.0%	3.4%	4.9	i
COc1ccc(-c2cc3c(=O)n(CC(=O)NCCCN4CCC(Cc5ccccc5)CC4)ncn3n2)cc1	6.7%	-71.3*	-4.9%	18.4%	-111.0*	i
COCCn1c(=S)[nH]c2cc(C(=O)N3CCN(c4cccc(Cl)c4)CC3)ccc2c1=O	?	-0.5	-3.5%	?	9.3	i
CC(C)Cc1nc2cc(NS(=O)(=O)N(C)C)cc(C(=O)N3CC4(C)CC3CC(C)(C)C4)c2n1C (stereo not given)	/	/	-2.8%	/	/	/
COc1cc(OC)cc(-c2nc3ccccc3c(=O)o2)c1	-12.0%	-0.4	3.9%	-12.7%	-26.2	-99.3%*
CCCCN(CCCC)/C(N)=N/c1nc(C)cc(C)n1	-5.9%[15.4 µM]	-10.1	-3.4%	-21.2%	17.5	i
Cc1ccc(/C=C/C(=O)NCCCN2CCN(CCCNC(=O)/C=C/c3ccc(C)cc3)CC2)cc1	25.2%	-121.8*	-1.5%	3.2%	-119.1*	i
Cc1cccc(NCCC(=O)c2ccc([N+](=O)[O-])cc2)c1C	-5.0%	-82.5*	2.0%	-0.5%	3.9	i
O=S(=O)(c1ccccc1)c1cnn2c(C(F)(F)F)cc(-c3ccccc3)nc12	8.8%	-2.2	-3.1%	1.3%	-4.6	-89.7%*
OC1(c2cccnc2)CCN(Cc2ccc3c(c2)CN(Cc2ccsc2)CCO3)CC1	/	/	-2.6%	/	/	/
O=S(Cc1ccc(Br)cc1)Cc1nnc(SCc2ccc(Br)cc2)n1-c1ccccc1 (stereo not given)	-9.4%	-74.5*	-0.8%	-6.5%	-16.2	i
Cc1ccsc1C(=O)N(Cc1cc2ccc(F)cc2nc1N1CCC(O)CC1)CC1CCCO1 (stereo not given)	/	/	-1.0%	/	/	/
O=C(CNC1C(=O)Nc2ccccc21)Sc1ccccc1 (stereo not given)	-40.7%	-14.9	-0.3%	4.2%	-2.0	-111.3%*

Screens deposited in PubChem BioAssay by National Center for Advancing Translational Sciences (NCATS).
